Compound activity from PubChem.
TcdB inh: TcdB glycohydrolase inhibition. 350,000 tested, 0.24% active. TcdB glycohydrolase enzymatic assay, plate reader. AID 652162. P18177. inhibition, % at 9.99 µM; in the data active = inhibition above about 10%
PriA SSB inh: inhibitors of Klebsiella pneumoniae PriA binding to SSB C-terminal tail; AlphaScreen SSBct-PriA binding, biotinylated peptide; inhibition, % at 33 µM; 430,000 tested, 0.6% active; AID 1272365; in the data active = inhibition mostly above about 37%, no sharp cut-off; inactive = mostly below about 20%;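 also: plate controls were negative control peptide for no effect and reference peptide for full effect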
Mtb BioA inh: blocks M. tuberculosis BioA enzyme activity; purified M. tuberculosis BioA enzyme, plate reader; inhibition, % at 9.99 µM; 360,000 tested, 0.096% active; in the data active = inhibition above about 40%; inconclusive = no clear call, values can overlap the other calls
Mtb hypoxia inh: Mtb hypoxia fluorescent reporter inhibition; 300,000 tested, 0.1% active; fluorescence inhibition, % (no concentration beside the values); AID 1159583; M. tuberculosis hypoxia-regulated fluorescent reporter, fluorescence; in the data active = fluorescence inhibition mostly above about 23%, no sharp cut-off; inactive = mostly below about 17%
PrP UTR inh: suppresses PrP 5' UTR mRNA reporter expression. 340,000 tested, 0.35% active. inhibition, % (concentration not given with the values). cell-based PrP 5' UTR mRNA reporter, plate reader; in the data active = inhibition above about 52%; also: 0 = median of the neutral control wells
FadD28 FP inh: blocks FadD28 binding to the bisubstrate probe; AID 588549; inhibition, % at 12.5 µM; 360,000 tested, 0.22% active; fluorescence polarization; in the data active = inhibition above about 8.5%, passing the limit was not always enough; inconclusive = no clear call, values can overlap the other calls
PrP UTR cherry: prion 5' UTR mRNA inhibition, cherry-pick retest; shares compounds with PrP UTR inh; cell-based prion protein 5' UTR reporter, plate reader; inhibition, % at 2.5 µM; 1,100 tested, 48% active; AID 504592; in the data active = inhibition above about 54%; inconclusive = no clear call, values can overlap the other calls
Numbers without * were called inactive; i = inactive; ? = inconclusive; nt = not tested or not shown. Hits are enriched below; roughly 1% of the tested compounds scored in any of these assays.

SMILES | TcdB inh | PriA SSB inh | Mtb BioA inh | Mtb hypoxia inh | PrP UTR inh | FadD28 FP inh | PrP UTR cherry
CC/C=C/CC(=O)N[C@@H](c1ccccc1)[C@@H](O)C(=O)O[C@H]1C[C@@]2(O)[C@@H](OC(=O)c3ccccc3)C3[C@](C)(C(=O)[C@H](OC(C)=O)C(=C1C)C2(C)C)[C@@H](O)C[C@H]1OC[C@@]31OC(C)=O (stereo partly specified) | 1.0 | -4.1 | 0.1 | nt | 59.2* | nt | 85.0*
Cc1ccc(N2CCCCn3c2nc2c3c(=O)n(CC(=O)O)c(=O)n2C)cc1 | nt | 3.5 | nt | nt | 58.5* | 1.7 | -4.9
COc1ccc(NC(=O)CCS(=O)(=O)c2ccc3c(c2)CCCN3C(C)=O)cc1Cl | nt | -4.4 | 2.3 | -4.5 | -22.7 | -0.6 | nt
CN1CCN(C(CNC(=O)Nc2ccc(Cl)cc2)c2ccc(F)cc2)CC1 (stereo unspecified) | 0.1 | -11.0 | -0.3 | 2.7 | -14.3 | -1.6 | nt
O=C(COc1ccc(Cl)cc1)NCC(=O)N/N=C/c1cccs1 | 0.6 | nt | nt | nt | 63.1* | -1.1 | -6.2
O=C1C(=O)c2cccnc2-c2ncccc21 | -3.3 | nt | nt | nt | nt | ? | nt
O=C(Nc1nnc(-c2ccc(Br)s2)o1)c1cc2ccccc2o1 | nt | -10.0 | nt | nt | nt | nt | nt
CCc1ccc(NC(=S)N2CCC(NC(=O)C3CCCCC3)CC2)cc1 | -4.6 | 2.8 | nt | 0.4 | -18.9 | nt | nt
Cc1ccc(NNC(=O)c2c(C)noc2C)cc1Cl | -1.2 | -1.0 | nt | -18.5 | -8.6 | -3.7 | nt
CCC(=O)N1CCc2cc(S(=O)(=O)NC(Cc3ccccc3)C(=O)NC3CCCCC3)ccc21 (stereo unspecified) | 0.9 | -15.9 | nt | 7.5 | -17.4 | -5.1 | nt
O=C(Nc1ccc(N2CCCS2(=O)=O)cc1)C(=O)NC1CC1 | nt | -8.0 | nt | nt | nt | nt | nt
O=C(c1cccs1)N(CCCn1ccnc1)c1nc2c(Cl)cccc2s1 | nt | 77.0* | nt | nt | nt | nt | nt
COc1cccc(NC(=O)CN2C(=O)NC(c3ccccc3)(c3ccccc3)C2=O)c1 | 0.0 | 1.2 | 1.4 | -1.7 | -17.8 | -6.4 | nt
Cc1noc(C)c1S(=O)(=O)Nc1ccc2c(c1)CC(=O)N([C@H](C)CO)C[C@@H](C)[C@H](CN(C)S(C)(=O)=O)O2 | nt | nt | 0.3 | nt | nt | nt | nt
CC(=O)Nc1ccc(NC(=O)[C@@H]2CCCN2S(=O)(=O)c2ccc3c(c2)OCCO3)cc1 | 16.2* | 1.6 | -0.6 | -10.3 | -5.7 | -2.0 | nt
Cc1ccc(CNC(=O)C2CCN(c3nnc(N4CCCC4=O)s3)CC2)cc1 | 1.3 | -7.6 | -2.1 | -1.8 | 69.3* | -0.3 | -4.5
CN1c2ccc(-c3ccccc3)cc2[C@H]2[C@H](CCN2C(=O)NC2CCCC2)[C@@H]1CO | nt | nt | -0.6 | nt | nt | nt | nt
CCN(CC)CCN(C(=O)Cc1cccc2ccccc12)c1nc2cc3c(cc2s1)OCO3 | nt | 35.0* | nt | nt | nt | nt | nt
Cc1nc2ccccc2c(=O)n1-c1ccc(Cl)cc1[N+](=O)[O-] | 1.2 | -1.1 | nt | 12.8 | 80.3* | -3.9 | -10.1
Cc1ccc(COC(=O)c2cccc(S(=O)(=O)N3CCCCCC3)c2)cc1 | 1.6 | -48.5 | nt | 2.7 | -15.8 | -1.9 | nt
Cc1ccc(C(=O)CN2C(=O)c3ccccc3S2(=O)=O)cc1 | -3.1 | 2.9 | -0.8 | nt | 65.5* | -2.9 | 74.1*
CCNC(=O)N1CCN(c2ccc(N3CCN(Cc4ccccc4)[C@H](C)C3)c(C)c2)[C@H](C)C1 | 1.5 | nt | nt | nt | nt | nt | nt
Cc1ccc(-n2[nH]c(=O)c(-c3ccccn3)c2C)cc1 | -0.5 | -5.1 | nt | 17.3 | 71.6* | -1.8 | 68.4*
C[C@@H]1CCCCO[C@@H](CN(C)C(=O)NC2CCCCC2)[C@@H](C)CN([C@H](C)CO)C(=O)c2cc(NC(=O)Nc3ccc(F)cc3)ccc2O1 | -0.2 | nt | -3.2 | nt | nt | nt | nt
O=C(CSc1ccc2nnc(-c3ccccn3)n2n1)NCc1ccco1 | -1.9 | 82.2* | 0.4 | 0.2 | -18.7 | -0.8 | nt
O=C(O)c1ccc(N/N=C/c2ccc3c(c2)OCO3)cc1 | -1.4 | nt | nt | nt | 77.2* | 1.7 | 64.8*
CC(=O)O[C@H]1C(=O)[C@@]2(C)[C@H]([C@H](OC(=O)c3ccccc3)[C@]3(O)C[C@H](OC(=O)[C@H](O)[C@@H](NC(=O)c4ccccc4)c4ccccc4)C(C)=C1C3(C)C)[C@]1(OC(C)=O)CO[C@@H]1C[C@@H]2O | 0.2 | -11.0 | 2.2 | nt | 55.0* | -0.2 | 88.5*
CC(=NNC(=O)C(c1ccccc1)c1ccccc1)c1ccccn1 | nt | -7.2 | nt | -5.4 | nt | nt | nt
CC(=O)c1c(C)[nH]c(C(=O)CSc2nnc(N)s2)c1C | -0.2 | -7.1 | nt | -5.3 | 55.0* | -0.2 | 1.1
Cc1nn2c(nc(N3CCCCC3)c3ccccc32)c1C=O | 1.5 | -9.7 | 4.5 | 11.0 | -15.4 | -5.6 | nt
